Several values for one entry are separate records, joined by “and”; a condition that tells them apart may be missing. Equal entries are not always repeated. Screen size: about 5,500 compounds; about 2,000 (36%) were called active. Another 18% or so got no clear call; they are omitted. Rule as the data show it: active = normalized growth mostly below about 0.91 (no sharp cut-off); inconclusive = no clear call, values can overlap the other calls; inactive = mostly above about 0.92. Some of the results follow.
Assay: chemical genetic growth profiling, strain panel (AID 1159580);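 also: tested at 20 µM; growth read once vehicle control cultures reached saturation at 30 °C; 1 = growth at the plate median or of vehicle wells; lower values mean less growth of the strain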
Conditions: S. cerevisiae deletion strains, growth OD

Measured: normalized growth

CC[C@H]1OC(=O)[C@H](C)[C@@H](O[C@H]2C[C@@](C)(OC)[C@@H](O)[C@H](C)O2)[C@H](C)[C@@H](O[C@@H]2O[C@H](C)C[C@H](N(C)C)[C@H]2O)[C@](C)(O)C[C@@H](C)[C@@H]2N[C@@H](COCCOC)O[C@H]([C@H]2C)[C@]1(C)O
inactive: locus YAL021C, strain ccr4, stronger effect = lower value 0.991 | locus YAL026C, strain drs2, stronger effect = lower value 0.993 | locus YAL030W, strain snc1, stronger effect = lower value 0.999 | locus YBL061C, strain skt5, stronger effect = lower value 0.982 | locus YBR009C, strain hhf1, stronger effect = lower value 0.995 | locus YBR021W, strain FUR4, stronger effect = lower value 1.01 | locus YBR023C, strain chs3, stronger effect = lower value 0.993 | locus YBR171W, strain sec66, stronger effect = lower value 0.977 | locus YBR229C, strain ROT2, stronger effect = lower value 1.01 | locus YBR231C, strain swc5, stronger effect = lower value 0.992 | locus YBR279W, strain paf1, stronger effect = lower value 0.998 | locus YCL011C, strain gbp2, stronger effect = lower value 0.99 | locus YCL016C, strain dcc1, stronger effect = lower value 0.985 | locus YCL029C, strain bik1, stronger effect = lower value 1.01 | locus YCL061C, strain MRC1, stronger effect = lower value 0.982 | locus YCL069W, strain vba3, stronger effect = lower value 0.988 | locus YCR088W, strain abp1, stronger effect = lower value 0.999 | locus YDL005C, strain med2, stronger effect = lower value 0.978 | locus YDL035C, strain GPR1, stronger effect = lower value 1.01 | locus YDL040C, strain nat1, stronger effect = lower value 0.996 | locus YDL074C, strain BRE1, stronger effect = lower value 1.01 | locus YDL101C, strain DUN1, stronger effect = lower value 1.05 | locus YDL185W, strain tfp1, stronger effect = lower value 1 | locus YDL192W, strain arf1, stronger effect = lower value 1.01 | locus YDR001C, strain nth1, stronger effect = lower value 0.995 | locus YDR069C, strain doa4, stronger effect = lower value 0.995 | locus YDR101C, strain arx1, stronger effect = lower value 0.984 | locus YDR137W, strain rgp1, stronger effect = lower value 1 | locus YDR159W, strain sac3, stronger effect = lower value 0.985 | locus YDR162C, strain NBP2, stronger effect = lower value 1 | locus YDR195W, strain ref2 0.966 | locus YDR297W, strain sur2, stronger effect = lower value 1 | locus YDR318W, strain mcm21, stronger effect = lower value 1.01 | locus YDR334W, strain swr1, stronger effect = lower value 0.986 | locus YDR335W, strain msn5, stronger effect = lower value 0.998 | locus YDR388W, stronger effect = lower value 1.01 | locus YDR392W, strain spt3, stronger effect = lower value 0.989 | locus YDR502C, strain sam2, stronger effect = lower value 0.997 | locus YEL003W, strain gim4, stronger effect = lower value 1 | locus YEL037C, strain rad23, stronger effect = lower value 0.997 | locus YEL061C, strain CIN8 (second series), stronger effect = lower value 0.998 | locus YEL061C, strain CIN8, stronger effect = lower value 1.01 | locus YER015W, strain faa2, stronger effect = lower value 1 | locus YER016W, strain bim1, stronger effect = lower value 0.987 | locus YER110C, stronger effect = lower value 1.01 | locus YER111C, strain swi4, stronger effect = lower value 0.991 | locus YER155C, strain BEM2 (second series), stronger effect = lower value 0.999 | locus YER155C, strain BEM2, stronger effect = lower value 1.01 | locus YER167W, strain BCK2, stronger effect = lower value 1 | locus YFR010W, strain ubp6, stronger effect = lower value 0.988 | locus YGL078C, strain dbp3, stronger effect = lower value 1.01 | locus YGL167C, strain pmr1, stronger effect = lower value 0.991 | locus YGL173C, strain kem1, stronger effect = lower value 0.984 | locus YGL227W, strain vid30, stronger effect = lower value 0.99 | locus YGL240W, strain doc1, stronger effect = lower value 0.989 | locus YGL248W, strain PDE1, stronger effect = lower value 1.02 | locus YGL253W, strain hxk2, stronger effect = lower value 0.998 | locus YGR135W, strain pre9, stronger effect = lower value 1.04 | locus YGR252W, strain gcn5, stronger effect = lower value 0.991 | locus YHR013C, strain ard1, stronger effect = lower value 0.952 | locus YHR027C, strain rpn1, stronger effect = lower value 0.983 | locus YHR030C, strain SLT2, stronger effect = lower value 1 and 1.04 | locus YHR079C, strain IRE1 (second series), stronger effect = lower value 1.01 | locus YHR079C, strain IRE1, stronger effect = lower value 1.03 | locus YHR094C, strain hxt1, stronger effect = lower value 1.01 | locus YHR129C, strain ARP1, stronger effect = lower value 1.01 | locus YHR142W, strain chs7, stronger effect = lower value 0.997 | locus YHR200W, strain rpn10, stronger effect = lower value 1.01 | locus YIL066C, strain RNR3, stronger effect = lower value 1.01 | locus YIL073C, strain SPO22, stronger effect = lower value 1.06 | locus YIL125W, strain kgd1, stronger effect = lower value 1 | locus YIR030C, strain dcg1, stronger effect = lower value 1.02 | locus YJL092W, strain hpr5, stronger effect = lower value 0.991 | locus YJL095W, strain BCK1 (second series), stronger effect = lower value 0.982 | locus YJL095W, strain BCK1, stronger effect = lower value 1.06 and 1 | locus YJL115W, strain asf1, stronger effect = lower value 0.995 | locus YJL129C, strain trk1, stronger effect = lower value 1.01 | locus YJL134W, strain LCB3, stronger effect = lower value 1.01 | locus YJL154C, strain vps35, stronger effect = lower value 0.993 | locus YJL164C, strain tpk1, stronger effect = lower value 1 | locus YJL166W, strain qcr8, stronger effect = lower value 0.993 | locus YJL168C, strain set2, stronger effect = lower value 1 | locus YJL187C, strain SWE1 (second series), stronger effect = lower value 1.05 | locus YJL187C, strain SWE1, stronger effect = lower value 0.991 | locus YJR043C, strain POL32, stronger effect = lower value 0.989 | locus YJR066W, strain TOR1, stronger effect = lower value 0.982
